An excerpt weighted towards active compounds, which were near 2.5% of everything screened.
Pol kappa inh-1 = DNA polymerase kappa (human) inhibition. AID 588579. Q9UBT6. Potency, µM (top dose mostly 107 µM), without a hit: at the top dose activity, negative = inhibition, hits mostly inhibitors. 400,000 tested, 0.53% active. purified Pol kappa, fluorescent DNA synthesis assay, 10 min; also: % is scaled to controls: 0 for no effect and ±100 for the full control effect
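Pol kappa 10 nM + cpd, 15 min RT; start w/ substrate 50 nM final; fluorescence kinetic read, 0 and 10 min. Neg ctrl: buffer, no enzyme.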
Pol eta inh-1 = blocks human DNA polymerase eta activity; AID 588591; 390,000 tested, 1.2% active; Potency, µM (titrated, usually from 114 µM), without a hit: top-dose activity change, negative = inhibition, actives largely listed as inhibitors; recombinant Pol eta, fluorescent DNA replication assay; Q9Y253; also: % is scaled to controls: 0 for no effect and ±100 for the full control effect
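Fluorescent replication assay: 50 nM final substrate added after a 15 min room-temperature compound preincubation with 10 nM enzyme. Signal taken at 0 min and again at 10 min.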
POLI inh = DNA polymerase iota (human) inhibition. Pol iota fluorescent replication assay, 10 min. Potency, µM (highest dose often 115 µM), without a hit: at the highest dose activity, negative = inhibition, usual class: inhibitors. 390,000 tested, 1% active. AID 588590
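Pol iota at 10 nM preincubated 15 min with compounds at room temperature; reaction started with fluorescent substrate, 50 nM final. Fluorescence read kinetically at 0 and 10 min; buffer-only wells as negative control.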
L3MBTL1 inh = L3MBTL1 (human) inhibition. Q9Y468. AlphaScreen L3MBTL1–H3K9me1 peptide binding. Potency, µM (series often up to 57.1 µM), for the others: at the highest dose activity, negative = inhibition, usual class: inhibitors. 230,000 tested, 0.66% active; also: % is scaled to controls: 0 for no effect and ±100 for the full control effect; nearly all actives have a fitted effect of over 60% in size
Target sequence (Q9Y468 whole entry, looked up): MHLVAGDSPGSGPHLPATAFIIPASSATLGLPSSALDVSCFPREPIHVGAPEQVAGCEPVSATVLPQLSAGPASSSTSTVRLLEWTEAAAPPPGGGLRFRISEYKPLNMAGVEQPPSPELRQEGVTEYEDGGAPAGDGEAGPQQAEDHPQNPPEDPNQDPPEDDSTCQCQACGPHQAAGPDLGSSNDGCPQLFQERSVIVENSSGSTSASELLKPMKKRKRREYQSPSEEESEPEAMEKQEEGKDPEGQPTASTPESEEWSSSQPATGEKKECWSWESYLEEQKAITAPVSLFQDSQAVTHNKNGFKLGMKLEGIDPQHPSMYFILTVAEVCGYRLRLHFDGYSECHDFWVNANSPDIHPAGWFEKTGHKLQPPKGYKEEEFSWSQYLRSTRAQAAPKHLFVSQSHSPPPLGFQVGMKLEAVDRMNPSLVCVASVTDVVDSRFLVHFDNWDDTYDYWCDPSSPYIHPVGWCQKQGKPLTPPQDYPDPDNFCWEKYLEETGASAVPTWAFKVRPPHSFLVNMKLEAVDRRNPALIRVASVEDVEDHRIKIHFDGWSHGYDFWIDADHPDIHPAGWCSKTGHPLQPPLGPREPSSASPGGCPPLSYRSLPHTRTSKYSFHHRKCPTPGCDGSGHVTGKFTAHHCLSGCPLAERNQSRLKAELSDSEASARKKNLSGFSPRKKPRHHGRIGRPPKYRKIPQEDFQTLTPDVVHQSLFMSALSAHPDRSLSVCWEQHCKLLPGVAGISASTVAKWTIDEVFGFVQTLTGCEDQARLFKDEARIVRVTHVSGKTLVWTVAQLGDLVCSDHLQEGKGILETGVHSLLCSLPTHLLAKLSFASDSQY
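Displacement of a biotinylated histone H3(1-15) peptide monomethylated at Lys9 (75 nM) from L3MBTL1 (50 nM) was measured by AlphaScreen after a 30 min room-temperature compound incubation; cefsulodin titration served as intraplate control.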
POLB inh = blocks human DNA polymerase beta activity; P06746; Pol beta primer extension/strand displacement, fluorescence kinetic; Potency, µM (titrated, usually from 114 µM), inactives show top-dose activity change, negative = inhibition, actives largely listed as inhibitors; 340,000 tested, 1.3% active; also: % is scaled to controls: 0 for no effect and ±100 for the full control effect
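Human Pol beta at 10 nM; strand-displacement substrate 50 nM final. Compound exposure 15 min at room temperature before start, reaction 10 min at room temperature.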
APEX1 inh = APE1 (human) endonuclease inhibition | P27695 | recombinant APE1, TAMRA/BHQ-2 abasic DNA cleavage fluorescence | Potency, µM (doses to about 65.8 µM), for inactives: top-dose activity change, negative = inhibition, actives largely listed as inhibitors | 350,000 tested, 0.35% active | AID 2517;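 also: plate controls were vehicle for no effect and reference inhibitor for full effect; nearly all actives have a fitted effect of over 55% in size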
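Kinetic fluorescence read (525 ex/598 em nm, three reads 60 s apart) of AP-site incision; signal = third minus first read. Enzyme 0.75 nM, dual-labelled THF duplex 50 nM, compound preincubation 15 min RT.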
PGK validate = validation of Trypanosoma brucei phosphoglycerate kinase inhibitors | shares compounds with Pol kappa inh-1 | TbPGK coupled GAPDH assay, Kinase-Glo luminescence | Potency, µM (doses to about 57.5 µM), for the others: top-dose activity change, negative = inhibition, actives largely listed as inhibitors | 500 tested, 79% active; also: % is scaled to controls: 0 for no effect and ±100 for the full control effect; nearly all actives have a fitted effect of over 65% in size
Pol iota confirm = Confirm cherry-picked inhibitors of human polymerase iota; Pol iota primer extension, TAMRA/BHQ fluorescence; shares compounds with Pol kappa inh-1; Potency, µM, actives largely listed as inhibitors; AID 720496; 1,500 tested, 77% active
Pol kappa inh-2 = confirmation of human DNA polymerase kappa inhibitors; 920 tested, 76% active; Potency, µM, usual class: inhibitors; shares compounds with Pol eta inh-1; purified Pol-kappa, fluorescent strand-displacement substrate
Pol eta inh-2 = confirmation of human DNA polymerase eta inhibitors | shares compounds with Pol eta inh-1 | Pol eta primer extension, TAMRA/BHQ fluorescence, 10 min | Potency, µM, hits mostly inhibitors | 2,600 tested, 64% active | AID 720502
* hit, by the source's call; i = inactive; ? = inconclusive; · = no result shown; [ ] = another dose, or the depositor's remark. Calls follow the shape of the dose curve; as a rule, active = well fitted curve in the direction sought with a large enough effect; inconclusive = small, poorly fitted or top-dose-only effect, or another doubt; inactive = no such curve, though single readings can be large; an effect the other way counts as inactive or inconclusive. Potency is read from the fitted curve at half-maximal effect.

SMILES | Pol kappa inh-1 | Pol eta inh-1 | POLI inh | L3MBTL1 inh | POLB inh | APEX1 inh | Pol iota confirm | Pol eta inh-2 | others
Cc1c(CC(=O)O)c(=O)oc2c(C)c3occ(-c4ccc(Br)cc4)c3cc12 | -6% | ? | 20% | · | 22µM* | ? | 42* | 76*
Cc1onc(-c2ccccc2Cl)c1C(=O)NCc1nnnn1-c1ccc(F)cc1 | -1% | -4% | 69% | 10% | · | 43% | · | ·
CCOC(=O)C1=C(C)N=c2s/c(=C/c3ccc(OCC(=O)O)cc3)c(=O)n2C1c1ccc(F)cc1 (stereo not drawn) | -17% | ? | 18µM* | · | 56µM* | -40% | 75* | · | Pol kappa inh-2=?
O=C(CSc1nncc2ccccc12)Nc1cccc(C(=O)O)c1 | 0% | -22% | ? | · | 19% | -1% | · | ·
Cc1ccc(S(=O)(=O)N2[C@@H](c3ccc(Cl)cc3)C(C(=O)O)=CC[C@H]2c2ccc(C(C)C)cc2)cc1 | -38% | ? | -6% | -7% | · | 1% | 60* | 85* | Pol kappa inh-2=42*
CN1CCN(CCCNC(=O)c2cnn(-c3ccccc3)c2-n2cccc2)CC1 | -9% | -11% | 42% | · | 0% | · | · | ·
COc1ccc(S(=O)(=O)N2CCN(C(=O)/C=C/c3ccco3)CC2)cc1 | ? | 50µM* | 22µM* | -3% | · | 24% | 67* | 76* | Pol kappa inh-2=67*
COc1ccccc1NC(=O)c1cnc(SCC(=O)N2CCOCC2)n(C)c1=O | -4%[60.1 µM] | ? | 12% | · | 4% | · | ? | ·
CCCCOC(=O)c1ccc(-n2nnc3c(sc4nc(C)cc(C)c43)c2=O)cc1 | 4% | -10% | 3% | · | 33% | · | · | ·
CCOc1ccc(CCNC(=O)CCS(=O)(=O)c2ccc(Br)cc2)cc1OCC | 9% | -5% | 6% | · | -22% | 6% | · | ·
CCCN(CCC)C(=O)[C@@H](CCC(=O)O)NC(=O)c1ccccc1 | 1%[19.4 µM] | · | · | · | · | · | · | ·
O=C(CCS(=O)(=O)c1ccc(Br)cc1)NCCc1ccccc1 | ? | 20µM* | 50µM* | · | ? | 11% | ? | 48* | Pol kappa inh-2=17*
CCOc1ccc(C=NNc2ccc(S(=O)(=O)Nc3ccccc3C(=O)O)cc2[N+](=O)[O-])cc1OC | ? | ? | ? | ? | · | 17µM* | · | · | PGK validate=8.2µM*
C=C(C)C(=O)Nc1cccc(C2=NOC3(C2)C[C@@H](C(N)=O)N(C(=O)c2cc([N+](=O)[O-])cc([N+](=O)[O-])c2C)C3)c1 (stereo partly drawn) | 50µM* | 13µM* | ? | · | 20µM* | -4% | ? | 19* | PGK validate=?
Cc1cc(C)c(Nc2cc(S(=O)(=O)O)c(N)c3c2C(=O)c2ccccc2C3=O)c(C)c1 | ? | 18µM* | ? | 16µM* | 20µM* | ? | · | ? | PGK validate=29µM*;Pol kappa inh-2=34*
CCn1nc(C(=O)Nc2ccc(S(=O)(=O)Nc3nccs3)cc2)c2ccccc2c1=O | -33% | ? | -1% | · | -18% | 6% | · | ·
Cc1ccc2nc(/C(C#N)=C/c3cccc(Br)c3)[nH]c2c1 | -19% | 56µM* | ? | · | 22µM* | · | 42* | 60* | Pol kappa inh-2=17*
Cc1ccc2nc3sc(C(=O)Nc4ccncc4)cc3cc2c1 | · | · | · | · | · | · | ? | ·
CCCCCCCCOc1c(OC)cc(/C=C/C(=O)N2CCN(c3ccc(C)c(C)c3)CC2)cc1OC | -18%[12 µM] | · | · | · | · | -10% | · | ·
O=[N+]([O-])c1cc(/C=N/n2c(-c3cccnc3)n[nH]c2=S)ccc1Cl | ? | 20µM* | ? | ? | 5.6µM* | 0% | 17* | 43*
Cn1cccc1C(=O)OCc1nc2ccccc2c(=O)[nH]1 | 71µM* | 20µM* | 18µM* | -77% | · | -5% | 47* | ?
CCN(CC(=O)Nc1c(F)cccc1F)C(=O)CNC(=O)c1cccs1 | -14% | -9% | -1% | 4% | · | 1% | · | ·
NC(=O)c1c(NC(=O)c2ccc(F)cc2)sc2c1CCC2 | -10% | -21% | 15% | 1% | -4% | 16% | · | ·
O=C(CN(c1cccc(C(F)(F)F)c1)S(=O)(=O)c1ccccc1)Nc1cccc(Cl)c1 | -6%[60.1 µM] | -28% | 16% | · | ? | · | · | ·
COc1ccc(CC(=O)NCC(c2cccs2)S(=O)(=O)c2ccc(Cl)cc2)cc1 (stereo not drawn) | -7%[60.1 µM] | -25% | -4% | · | 7.9µM* | · | · | · | PGK validate=6.5µM*
SMILES | Pol kappa inh-1 | Pol eta inh-1 | POLI inh | L3MBTL1 inh | POLB inh | APEX1 inh | Pol iota confirm | Pol eta inh-2 | others
O=C(O)C1Nc2c(O)cc(Cl)c([N+](=O)[O-])c2C2C=CCC12 (stereo not drawn) | 1.8µM* | 1.3µM* | ? | 0.32µM* | 0.25µM* | 2.5µM* | 15* | 4.8* | PGK validate=1.5µM*
Cc1cccc(OCC(=O)NNC(=O)c2ccc([N+](=O)[O-])cc2)c1 | -5% | -9% | 4% | 15% | -12% | 17% | · | ·
CCCCn1c(NC(=O)c2ccccc2)c(C#N)c2nc3ccccc3nc21 | ? | ? | ? | -17% | 40µM* | ? | 34* | 24*
Cc1ccc(-c2cc(C(=O)NCc3ccco3)c3ccccc3n2)o1 | 79µM* | 7.9µM* | ? | ? | 18µM* | 32µM* | ? | ?
COC(=O)c1ccc(COc2ccccc2/C=C/C(=O)c2ccc(OCC(=O)O)cc2)cc1 | -8% | 22µM* | ? | · | 50µM* | -85% | 47* | 48*
Cc1ccc(-c2cc(C(=O)N/N=C/c3ccc([N+](=O)[O-])o3)c3ccccc3n2)o1 | ? | 50µM* | ? | · | -9% | -24% | ? | 30*
C[C@@H](CNC1CCCCC1)OC(=O)c1ccccc1 | -4%[12 µM] | · | · | · | · | · | · | ·
